Measurements taken from PubChem BioAssay (NCATS).
Some of the results follow. Records with an inconclusive call do not appear. A number with no mark means an inactive call. Calls of active or inactive are those of the source. The call rests on the fitted dose curve.

Molecular target: Polyprotein P1234 (Chikungunya virus (strain S27-African prototype)) (UniProt Q8JUX6)
Assay: Selectivity profile for inhibitors of NSP2Pro chikungunya virus (CHIKV): Endogenous NS2/3 peptide Counterscreen (AID 1964103); further: nearly all actives have a fitted effect of over 55% in size
Settings: Purified CHIKV nsP2 protease, endogenous NS2/3 peptide cleavage; series mostly up to 51 µM; activity change, negative = inhibition: at the top concentration
Text: PI: Natalia J. Martinez Ph.D.
National Center for Advancing Translational Sciences (NCATS),
National Institute of Health (NIH), Rockville, Maryland
Chikungunya virus (CHIKV) is a mosquito-borne RNA virus that has emerged as one of the most important global arboviral threats in the last decade. Although the first CHIKV vaccine has recently been FDA approved for use in healthy adults at increased risk, to date, there are no available antiviral drugs for CHIKV infection. CHIKV nsP2 protease plays a crucial role in the processing of the viral polypeptide precursor to release enzymes required for viral replication, thus making it a promising drug target for antiviral discovery. Here, we established a high-throughput pipeline to identify small molecule inhibitors of nsP2 proteolytic activity. The pipeline is composed of a suite of 1,536-well in vitro assays to support quantitative high-throughput (qHTS) screening campaigns. Specifically, we developed a fluorescence resonance energy transfer (FRET)-based assay using a fluorogenic peptide substrate encompassing an endogenous cleavage site and purified recombinant protease domain (nsP2pro). Using this assay, we interrogated ~37,000 small molecules, including those in drug repurposing libraries as well as chemically diverse and medicinal chemistry-friendly compounds. Hits were selected for follow-up validation against full-length nsP2 and an additional peptide. FRET-based 1,536-well assays for papain, hepatitis C virus NS3-4A, and human furin proteases were implemented to characterize compound selectivity. […] Novel compounds were identified to be potential nsP2 inhibitors and molecular docking analyses were performed to explain the binding mode of selected hits. In vitro antiviral activity was evaluated for a subset of compounds using a high-throughput CHIKV infection assay. To our knowledge, the pipeline presented here is unprecedented for CHIKV antiviral discovery research.
PROTOCOL TABLE (as described by Inglese J, Shamu CE and Guy RK. 2007)
SEQUENCE No. (e.g., 1, 2, 3, etc.); […] (e.g., Cells, Incubation, Reagent, etc.); VALUE; DESCRIPTION.
1; Control / Compound; 20 nL; Echo 655 acoustic dispenser, Greiner 1536-well solid bottom black plate.
2; Enzyme; 4 uL; BioRAPTR FRD liquid dispenser (Beckman Coulter).
3; Incubation; 15 min; room temperature.
4; Reagent; 4 uL; 2.5 uM endogenous NS2/3 peptide substrate.
5; Incubation; 1 hr; room temperature.
6; Detection; Fluorescence; WiewLux microplate reader (PerkinElmer), 525 nm excitation, 598/25 nm emission.
NOTES (numbers refer to sequence numbers above).
1. Briefly, 20 nL DMSO, positive control ZnAc (20nM final concentration), and test compounds were transferred into a 1,536-well solid bottom black plate (789176-F, Greiner One) via Echo 655 acoustic dispenser (Beckman Coulter). For primary screens, compounds were tested at 7 concentrations, 1:3 dilution points ranging from 25 uM to 34 nM. Follow-up confirmatory screens were carried out at 11 concentrations, 1:3 dilution points from 25 uM to 0.42 nM.
2. Four uL nsP2pro enzyme mix (150 nM final concentration) in 10 mM Tris-HCl pH 8.0 with 0.01% Tween 20 assay buffer was dispensed into the plate using a BioRAPTR FRD liquid dispenser (Beckman Coulter).
3. The plate was incubated at room temperature (protected from light) for 15 min
4. Four microliter of endogenous NS2/3 peptide substrate (peptide 3: TMR-[…]/APSYR-K-QSY7; 2.5 uM final concentration) in assay buffer was added to the plate.
5. After 1 hour, plates were immediately read on a ViewLux high-throughput CCD imager (Exposure = 10 sec, Gain = High, Speed = Slow, Binning = 2X). The above assay was also incorporated in the NCATS HTS facility41, which allowed for robotic liquid and compound dispensing, microplate handling, and fluorescence reading.
Inglese J, Shamu CE and Guy RK, Reporting data from high throughput screening of small molecule libraries, Nature Chemical Biology, 2007, 3(8): 438-441. doi.org/10.1038/nchembio0807-438.
On the % scale 0 is the no-effect control and ±100 the full control effect; potency means the concentration at half of the fitted maximal effect.

Chain of Polyprotein P1234 (Chikungunya virus (strain S27-African prototype)) (Q8JUX6 whole entry, looked up): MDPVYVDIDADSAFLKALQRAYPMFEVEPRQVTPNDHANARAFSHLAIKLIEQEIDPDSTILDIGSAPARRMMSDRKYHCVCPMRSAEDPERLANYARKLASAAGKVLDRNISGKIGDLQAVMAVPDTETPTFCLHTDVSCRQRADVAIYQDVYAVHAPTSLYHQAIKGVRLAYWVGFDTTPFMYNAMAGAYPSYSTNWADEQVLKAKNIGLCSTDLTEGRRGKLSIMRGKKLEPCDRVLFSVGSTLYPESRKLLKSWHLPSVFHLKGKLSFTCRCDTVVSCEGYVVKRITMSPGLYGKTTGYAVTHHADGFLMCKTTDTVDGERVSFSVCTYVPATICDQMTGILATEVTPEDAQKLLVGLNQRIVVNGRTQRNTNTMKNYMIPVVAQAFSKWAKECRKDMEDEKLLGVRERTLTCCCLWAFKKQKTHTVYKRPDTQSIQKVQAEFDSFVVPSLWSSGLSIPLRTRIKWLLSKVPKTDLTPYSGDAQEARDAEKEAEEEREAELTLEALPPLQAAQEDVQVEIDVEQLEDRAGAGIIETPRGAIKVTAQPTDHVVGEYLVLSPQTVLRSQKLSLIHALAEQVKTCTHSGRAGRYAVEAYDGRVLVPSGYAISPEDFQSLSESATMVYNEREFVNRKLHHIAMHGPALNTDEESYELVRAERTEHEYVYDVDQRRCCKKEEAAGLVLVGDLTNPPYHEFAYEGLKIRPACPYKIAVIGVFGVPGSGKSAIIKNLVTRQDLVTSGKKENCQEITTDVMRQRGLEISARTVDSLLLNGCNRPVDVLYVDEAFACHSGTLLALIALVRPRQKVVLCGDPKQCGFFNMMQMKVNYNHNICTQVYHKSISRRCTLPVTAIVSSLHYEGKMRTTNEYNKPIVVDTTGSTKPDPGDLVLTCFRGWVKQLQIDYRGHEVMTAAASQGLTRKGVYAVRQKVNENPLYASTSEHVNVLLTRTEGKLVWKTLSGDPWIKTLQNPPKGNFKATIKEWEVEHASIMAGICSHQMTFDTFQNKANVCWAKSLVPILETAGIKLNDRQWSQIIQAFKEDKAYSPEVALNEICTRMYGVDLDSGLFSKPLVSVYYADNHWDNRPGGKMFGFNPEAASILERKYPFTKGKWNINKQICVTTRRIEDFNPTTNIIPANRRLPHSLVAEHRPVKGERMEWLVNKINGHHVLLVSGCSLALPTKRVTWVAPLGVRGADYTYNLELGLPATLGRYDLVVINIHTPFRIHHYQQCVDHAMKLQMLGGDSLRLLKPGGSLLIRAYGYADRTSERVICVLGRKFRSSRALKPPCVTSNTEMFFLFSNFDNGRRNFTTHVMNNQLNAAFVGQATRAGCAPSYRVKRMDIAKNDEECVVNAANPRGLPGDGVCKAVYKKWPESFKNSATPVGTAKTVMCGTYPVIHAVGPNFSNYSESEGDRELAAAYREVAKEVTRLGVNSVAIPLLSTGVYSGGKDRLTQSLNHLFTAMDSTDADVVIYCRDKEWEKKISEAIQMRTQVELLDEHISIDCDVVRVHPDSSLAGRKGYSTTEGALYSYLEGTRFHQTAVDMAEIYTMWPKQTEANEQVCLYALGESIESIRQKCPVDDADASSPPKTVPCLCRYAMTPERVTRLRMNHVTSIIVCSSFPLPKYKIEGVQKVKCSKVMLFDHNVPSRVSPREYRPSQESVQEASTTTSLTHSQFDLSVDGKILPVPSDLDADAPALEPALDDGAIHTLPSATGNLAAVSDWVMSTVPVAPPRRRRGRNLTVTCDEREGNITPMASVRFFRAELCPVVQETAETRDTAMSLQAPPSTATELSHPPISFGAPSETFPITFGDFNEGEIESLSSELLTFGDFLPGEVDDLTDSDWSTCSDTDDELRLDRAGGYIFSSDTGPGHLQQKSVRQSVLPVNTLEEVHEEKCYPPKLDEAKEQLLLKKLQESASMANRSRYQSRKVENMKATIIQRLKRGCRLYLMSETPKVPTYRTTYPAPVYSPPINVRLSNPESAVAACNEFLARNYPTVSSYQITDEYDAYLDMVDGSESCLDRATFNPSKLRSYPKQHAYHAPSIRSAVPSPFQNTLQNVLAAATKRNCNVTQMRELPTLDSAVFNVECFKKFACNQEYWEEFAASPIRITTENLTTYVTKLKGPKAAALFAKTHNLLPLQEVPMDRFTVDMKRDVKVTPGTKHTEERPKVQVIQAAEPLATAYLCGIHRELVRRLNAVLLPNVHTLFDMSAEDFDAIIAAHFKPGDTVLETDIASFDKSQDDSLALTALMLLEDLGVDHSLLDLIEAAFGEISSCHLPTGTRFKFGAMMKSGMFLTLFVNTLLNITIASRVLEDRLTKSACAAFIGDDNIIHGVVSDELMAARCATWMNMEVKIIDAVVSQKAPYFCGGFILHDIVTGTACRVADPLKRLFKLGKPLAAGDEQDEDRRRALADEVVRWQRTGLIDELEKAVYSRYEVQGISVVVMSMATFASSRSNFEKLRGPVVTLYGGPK

Row | SMILES | Potency | activity change, negative = inhibition | outcome
1 | CCOc1ccc(NC(=O)c2c(NC(=O)Cc3ccccc3)sc3c2CCC(C)C3)cc1 (stereo not given) | 13 µM (active) |  | 
2 | C[C@@H]1[C@H](O)[C@@H]2OC(=O)C3=C2[C@H](CCC3)[C@@]12C[C@@H](c1ccoc1)OC2=O |  | 4.66% [at 33.5 µM] | 
3 | CCOc1ccc(NC(=O)c2c(NC(=O)Cc3ccccc3)sc3c2CCCCC3)cc1 | 16.3 µM (active) |  | 
4 | C[C@@H]1C[C@@H](O)[C@@]23CO[C@]2(CO)C[C@@H](O)CC3[C@@]12CC(c1ccoc1)OC2=O (stereo not given in full) |  |  | inactive
5 | CCC(C)C(=O)OC1C(C)C2(O)C(C=C(CO)CC3(O)C(=O)C(C)=CC32)C2C(C)(C)C12OC(=O)C(C)C (stereo not given) |  |  | inactive [at 17.2 µM]
6 | N#CSc1cc(SC#N)c(N)nc1N | 0.206 µM (active) |  | 
7 | CCc1ccccc1NC(=O)c1cnn(-c2ccc(F)cc2)c1C1CCNCC1 |  | -19.4% | 
8 | Cc1c(S(=O)(=O)O)oc2c1C(=O)C(=O)c1c-2ccc2c1CCCC2(C)C |  | -3.07% | 
9 | Cn1nnnc1Sc1ncnc2n[nH]c(-c3cccc(S(C)(=O)=O)c3)c12 | 4.47 µM (active) |  | 
10 | O=C(O)c1cccc(-n2[nH]c(-c3ccccc3)cc2=O)c1 |  | 76.4% | 
11 | CC1=C(/C=C/C(C)=C/C=C/C(C)=C/C=C/C=C(C)/C=C/C=C(C)/C=C/C2=C(C)CCCC2(C)C)C(C)(C)CCC1 |  | -19.9% | 
12 | Oc1ccc(OC2CCCCO2)cc1 (stereo not given) |  | -6.04% | 
13 | CCOc1ccc(N(Cc2ccccc2)C(=O)c2nc(S(C)(=O)=O)ncc2Cl)cc1 | 4.61 µM (active) |  | 
14 | CC(=O)N[C@@H](C(=O)O[C@H]1CCC(C)(C)[C@@H]2CCC3=C(COC3=O)[C@@]12C)C(C)C |  | -0.53% [at 33.5 µM] | 
15 | CO[C@]1(NC(=O)CSC(F)F)C(=O)N2C(C(=O)O)=C(CSc3nnnn3CCO)CO[C@H]21 |  | 1.15% | 
